Shown are actives, neighbours in structure and some others; about 21% of the full set was active somewhere.
Pf growth 96h = P. falciparum growth inhibition at 96 hour, primary screen for plastid delayed-death inhibitors; P. falciparum luciferase reporter growth, 96 h; Potency, µM (doses to about 28.7 µM), for inactives: at the highest dose activity change, negative = inhibition, most hits filed as inhibitors; 320,000 tested, 6.9% active; also: potency is read from the fitted curve at half-maximal effect; % is scaled to controls: 0 for no effect and ±100 for the full control effect
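96 h incubation, 37 C, 5% CO2, of luciferase-reporter P. falciparum-infected RBCs (2% hematocrit, 0.05% parasitemia final) with test compounds; endpoint luminescence.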
CHX counter = affects cycloheximide protein synthesis inhibition readout, counter-screen; max response, %; 300,000 tested, 12% active; AID 2314; cell reporter, cycloheximide protein synthesis inhibition counterscreen; in the data active = max response mostly above about 13%, no sharp cut-off; inactive = mostly below about 14%; also: read at 38.3 µM for the half of the compounds with a filed dose; 0% is about no effect
NS1 function inh = blocks influenza NS1 protein function; Potency, µM (top dose mostly 46.1 µM), inactives show at the highest dose activity, positive = more growth; 270,000 tested, 0.4% active; calls by dose curve; also: potency is read from the fitted curve at half-maximal effect; actives are rising curves; nearly all actives have a fitted effect of over 50% in size
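OD600 was taken as the measure of yeast growth restored by compound in an NS1-expressing S. cerevisiae strain. Cells had been washed out of glucose medium and diluted 1:100 into galactose -URA medium, pH 6.0.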
Shiga toxin inh = Shiga toxin inhibition; Vero cells, Shiga toxin protein synthesis inhibition reporter; inhibition, % at 38.7 µM; 290,000 tested, 9.2% active; AID 2315; in the data active = inhibition mostly above about 28%, no sharp cut-off; inactive = mostly below about 43%; also: 0% is about no effect
Pf growth 48h = P. falciparum growth inhibition at 48 hours (one generation). P. falciparum luciferase growth in erythrocytes, 48 h. Potency, µM (titrated, usually from 28.7 µM), for the others: at the top dose activity change, negative = inhibition, hits mostly inhibitors. 310,000 tested, 5.9% active. AID 504832; also: potency is read from the fitted curve at half-maximal effect; % is scaled to controls: 0 for no effect and ±100 for the full control effect
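Read-out is firefly luciferase luminescence from an integrated reporter in P. falciparum, so falling signal marks reduced parasite growth. Infected erythrocytes were at 2% hematocrit and 0.1% parasitemia (final) in Albumax-supplemented RPMI 1640.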
FBPA Giardia inh = Giardia lamblia aldolase inhibition; Potency, µM (top dose mostly 59.6 µM), for the others: at the top dose activity, negative = inhibition, actives largely listed as inhibitors; 290,000 tested, 0.71% active; AID 2451; A8B2U2; purified Giardia FBPA; also: potency is read from the fitted curve at half-maximal effect; % is scaled to controls: 0 for no effect and ±100 for the full control effect; nearly all actives have a fitted effect of over 55% in size
Target sequence (A8B2U2 whole entry, looked up): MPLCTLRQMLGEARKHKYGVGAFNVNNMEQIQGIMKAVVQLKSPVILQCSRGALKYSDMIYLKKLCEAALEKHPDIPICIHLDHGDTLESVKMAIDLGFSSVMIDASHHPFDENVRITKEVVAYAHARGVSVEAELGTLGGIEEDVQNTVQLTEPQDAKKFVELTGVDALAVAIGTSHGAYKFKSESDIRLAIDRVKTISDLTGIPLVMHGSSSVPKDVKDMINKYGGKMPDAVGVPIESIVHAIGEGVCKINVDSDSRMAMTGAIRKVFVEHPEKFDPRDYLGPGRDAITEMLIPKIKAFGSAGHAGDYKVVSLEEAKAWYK
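40 nM FBPA preincubated 10 min at RT with compound (up to 57.5 uM final), then substrate plus GAPDH/TPI/NAD/arsenate coupling and diaphorase/resazurin added. Fluorescence read after 20 min at RT, 525/598 nm.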
Active calls of the source: *; ? = inconclusive; . = not tested or not shown; [ ] = dose if it differs, or a comment. Unless noted, calls follow the shape of the dose curve; as a rule, active = well fitted curve in the direction sought with a large enough effect; inconclusive = small, poorly fitted or top-dose-only effect, or another doubt; inactive = no such curve, though single readings can be large; an effect the other way counts as inactive or inconclusive.

SMILES	Pf growth 96h	CHX counter	NS1 function inh	Shiga toxin inh	Pf growth 48h	FBPA Giardia inh
CC(=O)Nc1ccc(C(=O)Nc2nc(-c3cccnc3)cs2)cc1	0%	15*	.	21	-3%	1%
COC(=O)[C@H]1C[C@@H]1[C@H](NS(=O)(=O)c1ccc(-c2ccccc2)cc1)c1ccccc1	.	.	.	.	.	-1%
O=c1oc2c(CN3CCCCCC3)c(O)ccc2cc1-c1nc2ccccc2[nH]1	6%	5	-4%	16	2.3µM*	-19%
CCCS(=O)(=O)c1ncc(Cl)c(C(=O)N(Cc2ccccc2)Cc2ccco2)n1	.	-15	.	-11	.	.
Cc1c(NC(=O)CCC(=O)N2CCCCC2)c(=O)n(-c2ccccc2)n1C	0.83µM*	-3	12%	28	1%	-1%
COc1cccc(/C(N)=N/OC(=O)Cc2ccccc2[N+](=O)[O-])c1	?	27*	.	113*	35%	3%
CSc1ccc(C(=S)N2CCN(C)CC2)cc1	46%	9	-6%	10	4%	-23%
Nc1nccnc1C(=O)N/N=C/c1ccco1	62%	63*	-1%	93*	76%	-7%
Cc1ccc(S(=O)(=O)NCCC(=O)N2CCC(C(N)=O)CC2)cc1C	-6%	.	.	.	-15%	.
Cc1cccc(NC(=O)COC(=O)c2cc(C)n(C3CC3)c2C)c1	?	.	.	.	9.3µM*	.
O=c1cnc2cnc(Nc3ccccc3)nc2n1C1CC1	.	.	.	.	.	-1%
CCC(CC)C(=O)NCCCCc1ccccc1	0%	-3	-13%	6	4%	3%
Cc1ccc(CNC(=O)CCCCn2c(=O)[nH]c3ccsc3c2=O)cc1	10µM*	0	.	-10	-4%	8%
COc1ccccc1CCC(=O)OCC(=O)Nc1ccc2[nH]c(=O)[nH]c2c1	-1%	.	.	.	-2%	.
CC(=O)N1CCC2(CC1)CCN(C(=O)Nc1cccc(F)c1)CC2	.	.	.	.	.	3%
Cc1cccc(NC(=O)CCCN2C(=O)C(c3ccccc3)Oc3cccnc32)c1C (centres undefined)	21%	1	-3%	-2	?	.
NC(=O)c1c(N)sc2c1CCC2	30%	0	1%	23	25%	?
COc1cccc(NC(=O)c2sc3ncn(CC(=O)N4CCN(c5ccccn5)CC4)c(=O)c3c2C)c1	?	-7	-32%	4	10%	.
O=C(CCCC1=NS(=O)(=O)c2ccccc2N1)N1CCN(c2ccc([N+](=O)[O-])cc2)CC1	?	10	2%	-11	8.3µM*	.
O=C(CNC(=O)C12CC3CC(CC(C3)C1)C2)OCc1ccc(F)cc1Cl	-12%	.	.	.	1%	.
COc1ccc(C2NC(=S)N(c3ccccc3)C(C)=C2C(=O)Nc2ccccc2)cc1 (centres undefined)	?	9	?	19	.	-2%
COc1cc(SC)ccc1C(=O)OCC(=O)N1CCCC1	59%	40*	1%	50*	59%	-1%
Nc1[nH]ncc1-c1ccc(Cl)cc1	?	-1	.	-7	-2%	5%
COc1ccccc1C(=O)N/C(=C\c1ccccc1)C(=O)NC(C)C(=O)O (centres undefined)	9.3µM*	-3	?	-13	21%	5%
Cc1ccc(S(=O)(=O)/N=C(/Nc2ccc(O)c(C(=O)O)c2)c2ccccc2)cc1	-34%	.	.	.	-30%	.
SMILES	Pf growth 96h	CHX counter	NS1 function inh	Shiga toxin inh	Pf growth 48h	FBPA Giardia inh
Cc1cccc(Nc2nc(-c3ccc(O)cc3O)cs2)n1	35%	38*	-48%	109*	106%	-14%
Cc1ccc(SCCNC(=O)c2ccc(C)c([N+](=O)[O-])c2)cc1	-21%	-4	-41%	6	-17%	-1%
O=C(/C=C/Nc1ccc(S(=O)(=O)Nc2ncccn2)cc1)c1ccc2ccccc2c1	24%	1	-1%	5	3%	-3%
COC(=O)C1=C(c2ccc3ccccc3c2)C[C@@H]2CC[C@H]1N2C(=O)NCc1ccc(C(F)(F)F)cc1	?	.	.	.	8.3µM*	.
O=C(NNC1=C(C(=O)C(F)(F)F)CCC1)c1cccc(Cl)c1	.	28*	-148%	85*	8%	-2%
COc1ccc(CNCCC(c2ccccc2)c2ccc(OC(C)C)cc2)cc1OC (centres undefined)	?	-10	-6%	-7	9.3µM*	8%
Oc1ccc(-c2csc(Nc3ncccn3)n2)cc1O	350%	33*	.	103*	9%	?
